{"source": "paper PMC4552634", "about": "“A New Set of Chemical Starting Points with Plasmodium falciparum Transmission-Blocking Potential for Antimalarial Drug Discovery” (PLoS ONE, 2015)", "note": "The campaign covered roughly 13,000 compounds. About 3,200 (25%) showed an effect of 50% or more. Some of the results follow."}
{"tested_on": "P. falciparum stage V gametocytes", "set-up": "BacTiter-Glo ATP luminescence viability of purified stage V gametocytes in 384-well plates, per cent inhibition versus DMSO", "details": "48 h, 5 µM; inhibitor", "units": {"% Inhibition": "%"}}
{"smiles": "CNC(=O)c1[nH]c(-c2ccccc2)nc1NC(C)=O", "note": "[TCMDC-131315]", "% Inhibition": -0.1444}
{"smiles": "CCNC(C)(C)CN(Cc1ccc(-c2ccc(C(F)(F)F)cc2)cc1)C(=O)Cn1c(SCc2ccc(F)cc2)nc(=O)c2c1CCC2", "note": "[TCMDC-140977]", "% Inhibition": 131.5}
{"smiles": "CC(C)(C)c1ccc(-c2csc(NC(=O)CC(c3ccccc3)c3ccccc3)n2)cc1", "note": "[TCMDC-124604]", "% Inhibition": -3.611}
{"smiles": "Cc1ccc2nc(C)n(C3CCN(C(=O)C4(c5ccccc5)CC4)CC3)c2c1", "note": "[TCMDC-124796]", "% Inhibition": 44.07}
{"smiles": "O=C(/C=C/c1ccc(Cl)cc1)NCCCCCN1CCCN(C(=O)Nc2ccc(F)c(Cl)c2)CC1", "note": "[TCMDC-136101]", "% Inhibition": -6.119}
{"smiles": "c1csc(-c2ccc3c(c2)CC(NCc2c[nH]c4cnccc24)C3)c1", "note": "(stereo not drawn) [TCMDC-134833]", "% Inhibition": 42.25}
{"smiles": "CCN(CCCN1CCCCC1)c1cc(C)nc(Nc2ccc(C)c(Br)c2)n1", "note": "[TCMDC-132436]", "% Inhibition": 25.65}
{"smiles": "O=c1[nH]c(=O)n2c(nc3ccccc32)[nH]1", "note": "[TCMDC-131695]", "% Inhibition": 19.78}
{"smiles": "Cc1noc(C)c1CN1CCCN(c2ccc3c(c2)CCN(Cc2ccc(-c4ncc[nH]4)cc2)CC3)CC1", "note": "[TCMDC-136548]", "% Inhibition": -0.683}
{"smiles": "O=C(c1ccc2ccccc2n1)N1CCCc2cc(Br)ccc21", "note": "[TCMDC-134838]", "% Inhibition": -4.614}
{"smiles": "Oc1ccc2nc(N3CCNCC3)nc(NCCCc3ccccc3)c2c1", "note": "[TCMDC-138362]", "% Inhibition": -3.438}
{"smiles": "O=C(c1cc(OC(F)(F)F)ccc1O)N1CCN(c2ccccc2)CC1", "note": "[TCMDC-141127]", "% Inhibition": 10.35}
{"smiles": "CN1C(=O)OC[C@@H]1Cc1ccc2[nH]cc(C3=CCN(Cc4ccccc4)CC3)c2c1", "note": "[TCMDC-137790]", "% Inhibition": 15.2}
{"smiles": "c1ccc(-c2nc3ccccc3[nH]2)c(Nc2ccnc3cc(-c4nccs4)ccc23)c1", "note": "[TCMDC-138346]", "% Inhibition": 44.29}
{"smiles": "Cc1nnsc1C(=O)Nc1ccc(-c2ccc(-c3nc4cccc(C)c4[nH]3)s2)cc1", "note": "[TCMDC-137090]", "% Inhibition": 0.4196}
{"smiles": "CCNc1cc(C)nc(Nc2ccc(NC(=O)c3ccc(OC)c(OC)c3)cc2)n1", "note": "[TCMDC-124987]", "% Inhibition": 8.373}
{"smiles": "O=C(Nc1ccc(Cn2ncc(N3CCCNCC3)c(Cl)c2=O)cc1)Nc1ccc(OCc2ccccc2)cc1", "note": "[TCMDC-133319]", "% Inhibition": 26.32}
{"smiles": "CCCCNCc1ccc(-c2nc(CN(CCCn3ccnc3)C(=O)C3COc4ccccc4O3)cs2)cc1", "note": "(stereo not drawn) [TCMDC-141702]", "% Inhibition": 64.34}
{"smiles": "O=C(Nc1ccc(OC2CCN(Cc3ccccc3)CC2)c(Cl)c1)c1ccc(F)cc1", "note": "[TCMDC-133967]", "% Inhibition": 19.46}
{"smiles": "CN(C(=O)c1nn(-c2ccccn2)c2nccc(-c3cccs3)c12)C1CCCCC1", "note": "[TCMDC-124797]", "% Inhibition": 11.83}
{"smiles": "CN1CCN(Cc2cccc(-c3ccc4c(Nc5ccc(Oc6cccnc6)cc5)ccnc4c3)c2)CC1", "note": "[TCMDC-138489]", "% Inhibition": 97.22}
{"smiles": "CNCCCCCCc1ccc(CC(C)NCC(O)c2cccc(Cl)c2)cc1", "note": "(stereo not drawn) [TCMDC-131495]", "% Inhibition": 95.63}
{"smiles": "CCCN(CC1CC1)c1ncc(-c2ccccc2CNCc2ccccc2O)cn1", "note": "[TCMDC-132574]", "% Inhibition": -10.65}
{"smiles": "Cc1c(-c2ccccc2)ccc2[nH]cc(CC#N)c12", "note": "[TCMDC-139748]", "% Inhibition": 49.07}
{"smiles": "O=C(Nc1ccc(Oc2ccccc2)cc1)N(CCN1CCCC1)Cc1ccc(-c2ccc(CN3CCNCC3)cc2)cc1", "note": "[TCMDC-139652]", "% Inhibition": 103.6}
{"smiles": "COc1cc(NC(=O)CCCCCCCCN2CCN(C)CC2)c2ncccc2c1", "note": "[TCMDC-138212]", "% Inhibition": 0.271}
{"smiles": "O=S(=O)(NCCN1CCCC1)c1ccc(-c2ccc(CNCc3ccc(F)cc3)cc2)cc1", "note": "[TCMDC-132280]", "% Inhibition": 62.82}
{"smiles": "O=C(/C=C/c1cc(C(F)(F)F)ccc1F)NCCCCCN1CCC(c2c[nH]c3ccccc23)CC1", "note": "[TCMDC-140010]", "% Inhibition": -22}
{"smiles": "CC[C@H]1CN2CC[C@H]1C[C@H]2[C@H](O)c1cc(-c2cccc(F)c2)nc2ccc(OC)cc12", "note": "[TCMDC-141194]", "% Inhibition": 63.72}
{"smiles": "O=C(NC1CCN(c2ccnc3cc(Cl)ccc23)C1)c1ccc(F)cc1F", "note": "(stereo not drawn) [TCMDC-133659]", "% Inhibition": 10.53}
{"smiles": "CON=Cc1ccn(-c2ccc(O)c3c2C[C@H]2C[C@H]4[C@H](N(C)C)C(=O)C(C(N)=O)=C(O)[C@@]4(O)C(=O)C2=C3O)c1", "note": "[TCMDC-138646]", "% Inhibition": 4.088}
{"smiles": "CN(C)CCCOc1ccc(-c2nc(-c3ccc4c(c3)CCC4=NO)c(-c3ccncc3)[nH]2)cc1", "note": "[TCMDC-140742]", "% Inhibition": 7.087}
{"smiles": "COc1ccc2nccc([C@@H](O)CN3CCC(NC(=O)C(c4cccs4)N4CCN(c5ccc(F)cc5)CC4)CC3)c2c1", "note": "(stereo partly drawn) [TCMDC-141100]", "% Inhibition": 25.13}
{"smiles": "NC1CCN(Cc2ccc(-c3ccc(-c4nc5cc(F)ccc5[nH]4)cc3)cc2)C1", "note": "(stereo not drawn) [TCMDC-133872]", "% Inhibition": 102.5}
{"smiles": "CCc1cc2c(cc1CC)CC(NC[C@@H](O)c1ccc(O)c3[nH]c(=O)ccc13)C2", "note": "[TCMDC-138894]", "% Inhibition": -46.2}
{"smiles": "COc1ccc(CC2(CO)CCN(Cc3ccc(O)c(Cl)c3)CC2)cc1", "note": "[TCMDC-124684]", "% Inhibition": -47.93}
{"smiles": "CC(Cc1ccc(OCCN2CCN(c3ccccc3)CC2)cc1)NCC(O)c1cccc(Cl)c1F", "note": "(stereo not drawn) [TCMDC-131531]", "% Inhibition": 24.37}
{"smiles": "O=C(/C=N/O)Nc1ccccc1[N+](=O)[O-]", "note": "[TCMDC-123981]", "% Inhibition": -3.715}
{"smiles": "COc1ccc(-c2ccc(NC(=O)c3ccc(F)cc3)cc2)cc1CN1CCCN(C)CC1", "note": "[TCMDC-132514]", "% Inhibition": 15.06}
{"smiles": "Nc1ncnc2c1ncn2C(CO)Cc1ccc(O)cc1", "note": "(stereo not drawn) [TCMDC-137893]", "% Inhibition": -20.6}
{"smiles": "CC1CCCN(Cc2c(O)ccc3c(=O)c(-c4nc5ccccc5s4)c(N)oc23)C1", "note": "(stereo not drawn) [TCMDC-124468]", "% Inhibition": -5.264}
{"smiles": "CCc1[nH]nc(C(=O)NC2CCN(CC3(c4ccc(OC)cc4)CCCCC3)CC2)c1C", "note": "[TCMDC-124840]", "% Inhibition": 100.4}
{"smiles": "Cn1c2ccccc2c2c3ccccc3c(CNC(CO)(CO)CO)cc21", "note": "[TCMDC-137747]", "% Inhibition": 1.595}
{"smiles": "O=C(NCc1cccs1)[C@H](Cc1ccccc1)Nc1ccnc(NCCc2ccccc2)n1", "note": "[TCMDC-134810]", "% Inhibition": 62.6}
{"smiles": "Cc1ccc(NC(=O)NC2CCN(c3ccnc4ccccc34)C2)cc1", "note": "(stereo not drawn) [TCMDC-133576]", "% Inhibition": -20.26}
